# In PubChem BioAssay (NCATS):
# Results filed as inconclusive are left out. Where a call stands in place of a potency, no number is given. Activity calls are given as the source filed them. Unless noted, calls come from the whole dose curve; as a rule, active = well fitted curve in the direction sought with a large enough effect; inconclusive = small, poorly fitted or top-dose-only effect, or another doubt; inactive = no such curve, though single readings can be large; an effect the other way counts as inactive or inconclusive.
# Legend:
# [1] = qHTS assay for cell viability of HEK293 cells (AID 743288); settings: ATP luminescence (CellTiter-Glo), 18 h; max response: stronger effect = lower value; note: nearly all actives have a fitted effect of over 50% in size
# How it was run: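 HEK293 parental, 2,000 cells/well; ≥5 h pre-incubation 37 C; pintool compound addition; 18 h, 37 C; CellTiter-Glo 30 min RT; luminescence read.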
# [2] = qHTS assay for cell viability of the p53RE-bla HCT-116 cell line (AID 743292); note: nearly all actives have a fitted effect of over 55% in size
# How it was run: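 After plating at 4,000 cells per well and a 5 h rest at 37 C, HCT-116 cells carrying p53RE-bla received test chemicals in DMSO. Sixteen hours later at 37 C, CellTiter-Glo was added and luminescence recorded following 30 min at room temperature.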
# [3] = qHTS assay for measurement of the activity of small molecule inhibitors on Zika virus induced Caspase-3 activity in human astrocytoma cells (AID 1224859)
# How it was run: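 In SNB-19 cells plated at 250 cells/well and grown 16-20 h, compounds were applied 1 h before ZIKV (2 FFU/cell). Six hours later caspase-3/7 luminescence was recorded.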
# [4] = P-glycoprotein substrates identified in KB-3-1 adenocarcinoma cell line, qHTS therapeutic library screen (AID 1346986); note: nearly all actives have a fitted effect of over 60% in size;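 note: potency is the fitted concentration of half-maximal effect; potency is for cytotoxicity meaning loss of cell viability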
# How it was run: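 Compounds were tested in dose-response against KB-3-1 and KB-8-5-11 cells at 37 degree C for 72 h, and viability was measured by luminescence. AC50 values came from curve fitting with class-based activity calls.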
# [5] = P-glycoprotein substrates identified in KB-8-5-11 adenocarcinoma cell line, qHTS therapeutic library screen (AID 1346987); note: nearly all actives have a fitted effect of over 65% in size; note: potency is the fitted concentration of half-maximal effect
# How it was run: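 KB-8-5-11: colchicine-selected sub-line of KB-3-1 over-expressing P-gp; assay medium lacked colchicine. 72 h drug exposure at 37 degree C, CellTiter-Glo.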
# [6] = qHTS assay to identify small molecule inhibitors of chordoma cells - UCH-1 (AID 1259355); note: nearly all actives have a fitted effect of over 55% in size
# How it was run: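 Cells (800/well) were seeded and left overnight at 37 C, 5% CO2, then treated with drugs at 15 concentrations plus a combination mix of auranofin, camptothecin, doxorubicin, rubitecan and topotecan. Viability after 48hr was read by CellTiter-Glo luminescence.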
# [7] = qHTS assay to identify small molecule inhibitors of chordoma cells - UCH-2 (AID 1259356)
# [8] = qHTS profiling for inhibitors of Plasmodium falciparum (3D7) proliferation (AID 743322);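 note: infected erythrocytes exposed to compound for 72 h before lysis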; settings: P. falciparum 3D7 proliferation; at 28.7 µM (top of the series) unless noted
# How it was run: (§1)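 Erythrocytes infected with P. falciparum (0.3% parasitemia, 2.5% hematocrit) incubated with compounds 72 h at 37 C, 5% CO2. Lysis with saponin/Triton buffer containing SYBR Green I, overnight at room temperature in the dark; DNA fluorescence (485/535 nm) normalised to 0.29 uM artemisinin and DMSO.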
# [9] = qHTS profiling for inhibitors of Plasmodium falciparum (DD2) proliferation (AID 743323; call rule not given here); settings: lower = more inhibition; at 28.7 µM (top of the series) unless noted
# How it was run: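 P. falciparum Dd2-infected erythrocytes (0.3% parasitemia, 2.5% hematocrit) exposed 72 h at 37 C, 5% CO2. Lysis with SYBR Green, overnight at room temperature, fluorescence 485/535 nm; normalized to 0.29 uM artemisinin and DMSO.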
# [10] = qHTS profiling for inhibitors of Plasmodium falciparum (HB3) proliferation (AID 743324); settings: Plasmodium falciparum HB3 blood-stage proliferation; at 28.7 µM (top of the series) unless noted
# How it was run: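 P. falciparum HB3 grown in erythrocytes (0.3% parasitemia, 2.5% hematocrit final) with compound for 72 h at 37 C, 5% CO2. Parasite DNA detected by SYBR Green after saponin/triton lysis overnight; normalized to 0.29 uM artemisinin and DMSO.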
# [11] = qHTS profiling of the MIPE4 collection as inhibitors of Plasmodium falciparum (3D7) proliferation (AID 743344; call rule not given here); settings: P. falciparum 3D7 in erythrocytes, SYBR Green DNA fluorescence, 72 h; at 28.5 µM (top of the series)
# How it was run: as §1
# [12] = qHTS profiling of the MIPE4 collection as inhibitors of Plasmodium falciparum (DD2) proliferation (AID 743345; call rule not given here); settings: P. falciparum Dd2 in erythrocytes, SYBR Green DNA, 72 h; at 28.5 µM (top of the series)
# How it was run: as §1
# [13] = qHTS profiling of the MIPE4 collection as inhibitors of Plasmodium falciparum (DD2) proliferation (Rep 2) (AID 743346; call rule not given here); settings: P. falciparum Dd2 in erythrocytes, SYBR Green DNA, 72 h; at 28.5 µM (top of the series)
# How it was run: as §1
# [14] = qHTS profiling of the MIPE4 collection as inhibitors of Plasmodium falciparum (HB3) proliferation (AID 743347; call rule not given here); settings: P. falciparum HB3 in erythrocytes, SYBR Green DNA, 72 h; at 28.5 µM (top of the series)
# How it was run: as §1
smiles,measurement,setting,value
CC(C)OC(=O)c1cc(C(=O)OC(C)C)cc([N+](=O)[O-])c1,max response,[1],-14.7% (inactive)
same,Potency,[2],inactive
same,Potency,[3],inactive
CC(=O)SCC(CC(=O)c1ccc(C)cc1)C(=O)O (centres undefined),Potency,[3],inactive
same,Potency,[4],inactive
same,Potency,[5],inactive
Nc1ncnc2c1c(I)cn2[C@@H]1C[C@H](N)[C@@H](O)[C@H]1O,Potency,[3],inactive
same,Potency,[4],14.6 µM (active)
CC(C)Cc1ccc([C@H](C)C(=O)O)cc1,Potency,[3],inactive
same,Potency,[5],inactive
CC1(C)[C@@H](O)CC[C@]2(C)[C@H]3C(=O)C=C4[C@@H]5C[C@@](C)(C(=O)O)CC[C@]5(C)CC[C@@]4(C)[C@]3(C)CC[C@@H]12,Potency,[6],inactive
same,Potency,[7],inactive
same,Potency,[4],inactive
same,Potency,[5],inactive
CC1(C)S[C@@H]2[C@H](NC(=O)[C@H](NC(=O)N3CCN(S(C)(=O)=O)C3=O)c3ccccc3)C(=O)N2[C@H]1C(=O)O,Potency,[6],inactive
same,Potency,[7],inactive
same,Potency,[4],inactive
same,Potency,[5],inactive
O=C(CS)Nc1ccccc1,Potency,[3],inactive
same,Potency,[5],inactive
CC[C@@H](C)[C@H]1O[C@]2(CC[C@H]1C)C[C@@H]1C[C@@H](CC=C(C)[C@@H](O[C@H]3C[C@H](OC)[C@@H](O[C@H]4C[C@H](OC)[C@@H](O)[C@H](C)O4)[C@H](C)O3)[C@@H](C)C=CC=C3CO[C@@H]4[C@H](O)C(C)=C[C@@H](C(=O)O1)[C@]34O)O2,remaining parasite growth % (stronger effect = lower value),[8],-0.904%
same,"activity, percent of control",[9],-0.0225%
same,"remaining proliferation (% of control), lower = more inhibition",[10],-0.425%
same,"parasite growth, % of DMSO control",[11],35.5%
same,"parasite growth remaining, % of DMSO control (lower = more inhibition)",[12],6.32%
same,"parasite growth, % of control (lower = inhibition)",[13],38.4%
same,"growth, % of control",[14],12.5%
same,Potency,[3],inactive
C[C@H](O)[C@H](O)[C@H]1CNc2nc(N)[nH]c(=O)c2N1,Potency,[6],inactive
same,Potency,[7],inactive
same,Potency,[4],inactive
same,Potency,[5],inactive
CN1CCN(c2cc3c(nn2)Oc2ccccc2N3C)CC1,Potency,[6],inactive
same,Potency,[7],inactive
CO[C@@]1(NC(=O)Cc2cccs2)C(=O)N2C(C(=O)O)=C(COC(N)=O)CS[C@@H]21,Potency,[3],inactive
same,Potency,[5],inactive
[O-][n+]1ccccc1SSc1cccc[n+]1[O-],Potency,[3],inactive
same,Potency,[7],inactive
same,Potency,[5],7.31 µM (active)
CCN1/C(=C/C(C)=O)Sc2ccc(OC)cc21,Potency,[3],inactive
same,Potency,[5],inactive
O=C(O)CC1CC(c2ccccc2)=NO1 (centres undefined),Potency,[3],inactive
same,Potency,[4],inactive
same,Potency,[5],inactive
